A selection: hits, their analogues and other compounds. The true share with any hit is near 5.3%.
VACV Venus inh – inhibitors of vaccinia virus (Venus reporter); Vaccinia virus Venus reporter expression, fluorescence; Potency, µM (titrated, usually from 36.5 µM), for inactives: top-dose activity change, negative = inhibition, usual class: inhibitors; 0.46% of 330,000 active; AID 720580; calls by dose curve; tested in A549 cells; note: nearly all actives have a fitted effect of over 30% in size
HCV inhibitor – blocks hepatitis C virus; AID 651820; Huh7.5.1 HCVcc-Cre infection, luciferase reporter, 44 h; Potency, µM (doses to about 41.8 µM), for the others: top-dose activity change, negative = inhibition, most hits filed as inhibitors; 3.4% of 340,000 active; active = well fitted inhibition curve with a large enough effect; inconclusive = small, poorly fitted or top-dose-only effect, or another doubt; inactive = no such curve, though single readings can be large or run the other way
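1,000 cells/well; 4 h culture; + compound; + HCVcc-Cre (~0.5 moi); 44 h; luciferase substrate, RT 15 min; read 15 sec.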
Lassa entry inh – inhibitors of Lassa virus binding or cell entry | AID 540256 | Lassa virus pseudotype entry inhibition, cell reporter | 1.2% of 300,000 active | Potency, µM (highest dose often 37.9 µM), without a hit: at the highest dose activity change, negative = inhibition, usual class: inhibitors; calls by dose curve; tested in HEK293 cells; note: nearly all actives have a fitted effect of over 50% in size
VACV mCherry inh – vaccinia inhibition (mCherry reporter); Vaccinia virus mCherry reporter infection, fluorescence; Potency, µM (top dose mostly 36.5 µM), inactives show at the top dose activity change, negative = inhibition, most hits filed as inhibitors; 0.63% of 310,000 active; AID 720579; calls by dose curve; tested in A549 cells; note: nearly all actives have a fitted effect of over 35% in size
FMDV inh – foot and mouth disease virus antiviral activity | 1.2% of 410,000 active | FMDV antiviral cell-based qHTS | Potency, µM (doses to about 57.9 µM), without a hit: at the top dose activity change, negative = inhibition, most hits filed as inhibitors | AID 1159524; calls by dose curve; tested in HEK293T cells; note: read-out not given here; nearly all actives have a fitted effect of over 45% in size
Marburg entry inh – inhibitors of Marburg virus binding or cell entry; Marburg virus pseudotyped entry inhibition, cell reporter; Potency, µM (titrated, usually from 37.8 µM), without a hit: at the top dose activity change, negative = inhibition, most hits filed as inhibitors; 1.8% of 300,000 active; AID 540276; calls by dose curve; tested in HEK293 cells
* = called active by the depositor; i = inactive; ? = inconclusive; · = not tested or not shown; [ ] = dose if it differs, or a comment. % is set by controls: 0 for no effect and ±100 for the full control effect; potency is the fitted concentration of half-maximal effect.

SMILES	VACV Venus inh	HCV inhibitor	Lassa entry inh	VACV mCherry inh	FMDV inh	Marburg entry inh
CC(=O)N1CCc2ccc(S(=O)(=O)N3CCc4ccccc43)cc21	·	22µM*	·	·	-26%	·
CN1CCN(C(c2ccc(Br)cc2)c2cc(Cl)c3cccnc3c2O)CC1 (stereo not given)	?	7.9µM*	?	?	?	?
Cc1cc(C(=O)COc2cccc([N+](=O)[O-])c2)c(C)n1C1CC1	·	11µM*	·	·	19%	·
O=S(=O)(c1ccc(Oc2ccccc2)cc1)N1CCOCC1	·	?	6%	·	?	-28%
COc1ccc(-c2nc(-c3ccccn3)no2)cc1	·	-22%	?	·	7.9µM*	0.29µM*
COc1ccc(OC)c(S(=O)(=O)N2CCN(c3ccc(F)cc3)CC2)c1	·	-6%	·	·	18%	·
CCOC(=O)C(C#N)c1ccccn1 (stereo not given)	2%	1%	49%[14.3 µM]	-6%	46%	27%
COc1ccc(CN2CCCC(c3nc(-c4ccncc4)ncc3-c3ccccc3)C2)cc1OC (stereo not given)	15%	·	·	0%	6%	·
Cc1nnc(N/N=C/c2ccc(Br)cc2)n1N	·	-15%	·	·	8%	·
CN(Cc1ccccc1)C(=O)NC1CCCCC1	·	-10%	11%	·	14%	-12%
CC(C)(O)/C=C/C(=O)C(C)(O)C1C(O)CC2(C)C3CC=C4C(C=C(O)C(=O)C4(C)C)C3(C)C(=O)CC12C (stereo not given)	28µM*	?	0.32µM*	7.9µM*	-5%	0.11µM*
COc1ccc2c(c1)CCc1cnc(-n3ncc(C(=O)NCc4cc(C)no4)c3C3CC3)nc1-2	-18%	·	·	?	14%	·
CCNc1nc(NCC)nc(N/N=C/c2ccc(Br)cc2)n1	-24%	11µM*	·	-29%	?	?
Cc1cc(C)c2cc(CN(CCO)C(=O)Nc3ccc(Cl)cc3)c(=O)[nH]c2c1	?	-24%	?	·	?	11µM*
COC(=O)c1ccc(C(=O)OC)c(NC(=O)c2cnn3c(C(F)F)cc(-c4ccc(C)cc4)nc23)c1	-3%	·	10%[46.1 µM]	-12%	-2%	28%[46.1 µM]
O=C(Nc1ccc(-c2nc3ccccc3[nH]2)cc1)c1ccco1	-7%	?	?	3%	·	-22%
O=c1c(-c2ccccc2)nc2cnc(Oc3ccccc3)nc2n1Cc1cccs1	·	·	·	·	-18%	·
CCOC(=O)C1=CCC(c2ccc(C#N)cc2)N(S(=O)(=O)c2ccc(C)cc2)C1 (stereo not given)	-2%	·	·	6%	-17%	·
COc1ccc(NC(=O)N2CCN(c3nc(-c4cccc(OC)c4)cs3)CC2)cc1	·	6.3µM*	?	·	20µM*	23µM*
COc1ccc(CC(C)N2CCN(c3cccc(C(F)(F)F)c3)CC2)cc1OC (stereo not given)	-24%	11µM*	?	i	·	-20%
Cc1ccc(-c2nc(NC(=O)c3nn(C)cc3[N+](=O)[O-])sc2C)cc1	·	4.5µM*	·	·	11µM*	-1%
COc1ccccc1CNC(=O)c1cccc(S(=O)(=O)N2CCN(c3ccc(F)cc3)CC2)c1	·	11µM*	·	·	-17%	·
COc1ccc(-c2cc(C(F)(F)F)n3nc(C(=O)N(C)Cc4ccccc4)cc3n2)cc1OC	-12%	10µM*	·	-15%	-8%	·
CN1CCN(S(=O)(=O)c2cccs2)CC1	-10%	0%	2%	i	-19%	-7%[46.1 µM]
CCCc1nc2ccccc2c(C(=O)OC(C)C(=O)NCc2ccc3c(c2)OCO3)c1CC (stereo not given)	10µM*	?	-21%	?	?	?
SMILES	VACV Venus inh	HCV inhibitor	Lassa entry inh	VACV mCherry inh	FMDV inh	Marburg entry inh
COC(=O)c1ccc(/C=N/OCC(=O)NCc2ccc(F)cc2)cc1	-9%	?	-18%	-4%	-7%	-1%
Oc1ccc(Br)cc1/C=N/Nc1ncc(-c2ccccc2)cn1	7%	0%	-25%	i	-14%	-33%
COc1ccc(S(=O)(=O)N(CC(=O)NCCc2ccccc2)c2ccc(Cl)cc2)cc1	-9%	·	1%[46.1 µM]	-5%	-3%	1%[46.1 µM]
Oc1ccccc1/C=N/Nc1nccnc1Cl	·	?	13µM*	·	38%	?
Cc1nc(Nc2nc3ccccc3o2)nc2c1CCC2	·	2%	?	·	?	7.3µM*
Cn1c(=O)n(C)c2cc([N+](=O)[O-])c(N3CCN(C(=O)c4ccccc4Br)CC3)cc21	-18%	13µM*	?	i	16µM*	?
O=C(NC1CC1)c1cccc2c1C(=O)c1ccc(N3CCC(Cc4ccccc4)CC3)cc1S2(=O)=O	-2%	10µM*	·	-18%	?	·
Cc1ccc(NC(=O)CSc2ccc(Br)cc2)cc1S(=O)(=O)N1CCOCC1	-15%	32µM*	?	?	?	?
C[C@H]1[C@@H](C(=O)N2CCCC2)CC(=NOCc2ccccc2)C(=NOCc2ccccc2)C[C@H]1c1ccccc1	·	·	?	·	·	-29%[14.2 µM]
CCOC(=O)c1ccccc1NC(=O)N1CC(C)Oc2ccc(C)cc21 (stereo not given)	?	·	8%[46.1 µM]	-27%	0%	·
COC(=O)C1=C[C@@]2(c3ccc(F)cc3[C@@H](OC)[C@@H]2C)[C@@H]2C=C[C@H]1C2	·	·	·	·	·	2%[14.2 µM]
CCN(CC(=O)NCc1ccc(Cl)cc1)C(=O)c1oc2ccccc2c1C	-10%	-28%	-18%[46.1 µM]	i	16%	?
COc1ccc(NC(=O)C2(C)Cc3c(-c4cccc(C(N)=O)c4)ccnc3O2)cn1 (stereo not given)	-28%	·	·	-2%	-4%	·
COc1ccc(/C=C/C(=O)c2c(O)n(CCC3=CCCCC3)c(=O)[nH]c2=O)cc1	-6%	4%	?	-10%	35µM*	?
Cc1cc2ncn(S(=O)(=O)c3ccc(S(N)(=O)=O)cc3)c2cc1C	·	-15%	·	·	-17%	·
C=C1C(=O)[C@]23C[C@H]1CC[C@H]2[C@]1(C)[C@@H](OC(C)=O)CC[C@@](C)(C(=O)OC)[C@H]1C[C@@H]3OC(C)=O	?	·	·	?	11µM*	·
CC(=O)Nc1ccc(-c2csc(Nc3ccc(Cl)cn3)n2)cc1	?	?	-24%	-30%	25µM*	?
CC[C@@H](C)CCCCC(=O)N[C@@H](CCNCS(=O)(=O)O)C(=O)N[C@H](C(=O)N[C@@H](CCNCS(=O)(=O)O)C(=O)N[C@H]1CCNC(=O)[C@H]([C@@H](C)O)NC(=O)[C@H](CCNCS(=O)(=O)O)NC(=O)[C@H](CCNCS(=O)(=O)O)NC(=O)[C@H](CC(C)C)NC(=O)[C@@H](CC(C)C)NC(=O)[C@H](CCNCS(=O)(=O)O)NC1=O)[C@@H](C)O	-10%	·	·	-15%	-2%	·
CC1=C(/C=C/C(C)=C/C=C/C(C)=C/C=C/C=C(C)/C=C/C=C(C)/C=C/C2=C(C)C(=O)C(O)CC2(C)C)C(C)(C)CC(O)C1=O (stereo not given)	-1%	·	·	-7%	-11%	·
Cc1ccc(OCCn2c(C3CC(=O)N(Cc4ccc(F)cc4)C3)nc3ccccc32)c(C)c1 (stereo not given)	?	·	?	-10%	-28%	?

Screening results deposited in PubChem BioAssay by National Center for Advancing Translational Sciences (NCATS).
